Common to all, as to test: NCI-60 one-dose screen, 48 h (100 = growth as untreated, 0 = no growth, -100 = all killed)
In one assay the test system is SK-MEL-2 melanoma. To be noted: 10 µM.
The next assay relates to EKVX NSCLC. To be noted: 10 µM.
The test system of another assay is SN12C renal. To be noted: 10 µM.
In another assay the test system is UO-31 renal. To be noted: 10 µM.
The test system of a further assay is TK-10 renal.
A further assay relates to ACHN renal. To be noted: 10 µM.
The test system of another assay is CAKI-1 renal. To be noted: 10 µM.
The test system of the next assay is A498 renal. To be noted: 10 µM.
Another assay deals with CCRF-CEM leukemia. To be noted: 10 µM.
The next assay concerns MOLT-4 leukemia. To be noted: 10 µM.
A further assay concerns SR leukemia. To be noted: 10 µM unless noted.
The test system of the next assay is RPMI-8226 leukemia. To be noted: 10 µM.
Another assay relates to OVCAR-8 ovarian. To be noted: 10 µM.
The next assay concerns OVCAR-5 ovarian. To be noted: 10 µM.
In a further assay the test system is OVCAR-4 ovarian. To be noted: 10 µM.
The next assay deals with SK-OV-3 ovarian. To be noted: 10 µM.
For the next assay, the system named is IGROV1 ovarian. To be noted: 10 µM.
In a further assay the test system is HS 578T breast. To be noted: 10 µM.
The subject of a further assay is NCI/ADR-RES ovarian. To be noted: 10 µM.
The subject of another assay is OVCAR-3 ovarian. To be noted: 10 µM.

Values joined by “and” are separate entries in the source; they are usually repeats but may differ in a detail not shown here. Equal entries are not always repeated. Compounds without any hit were thinned out: in the full panel of roughly 83,000, 20% have a hit.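 Cell lines were cultured in 96-well plates, exposed to a single compound concentration, and assessed for percent growth 48 hours later.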 Unmarked numbers belong to inactive results. Active and inactive are the calls of the source. How the source made its calls: active means growth percent below 10; inactive means the rest.

Regarding `CC(=O)OCC(OC(C)=O)C(OC(C)=O)C(OC(C)=O)C(OC(C)=O)C(/C=N/Nc1ccccc1)=N/Nc1ccccc1` (stereo not drawn), the growth is 84.3% in the assay with SK-MEL-2 melanoma; 60% in the assay on EKVX NSCLC; 78.7% with SN12C renal; 48.6% with UO-31 renal; 91.2% in the assay on TK-10 renal (10 µM); 56.2% with ACHN renal. In addition, the growth in the assay on CAKI-1 renal is 72.6%; in the assay on A498 renal, 83.4%; in the assay on CCRF-CEM leukemia, 17.5%; in the assay with MOLT-4 leukemia, 30.6%; in the assay on SR leukemia, 2.05% (active); in the assay with RPMI-8226 leukemia, 60.6%. Further, the growth is 63.8% in the assay on OVCAR-8 ovarian; 96.4% in the assay with OVCAR-5 ovarian; 82.6% in the assay with OVCAR-4 ovarian; 85.5% in the assay with SK-OV-3 ovarian; 60.1% in the assay with IGROV1 ovarian; 73% in the assay on HS 578T breast. Besides, the growth in the assay with NCI/ADR-RES ovarian was 72.4%.
As for `CC1=CC(C)=Nc2ccc(Cl)cc2N1`, the growth was 109% in the assay with SK-MEL-2 melanoma; 108% in the assay with EKVX NSCLC; 104% in the assay with SN12C renal; 85.9% with UO-31 renal; 105% with ACHN renal; 89.8% with CAKI-1 renal. The growth in the assay on A498 renal is 106%; in the assay on CCRF-CEM leukemia it was 93.9%; with MOLT-4 leukemia, 97.5%; with SR leukemia, 91.1%; in the assay with RPMI-8226 leukemia, 102%; in the assay with OVCAR-8 ovarian, 102%. In addition, the growth in the assay on OVCAR-5 ovarian is 112%; in the assay on OVCAR-4 ovarian, 110%; with SK-OV-3 ovarian it was 98.7%; with IGROV1 ovarian it was 103%; in the assay on OVCAR-3 ovarian, 102%; with HS 578T breast, 104%. Besides, the growth with NCI/ADR-RES ovarian was 102%.
For `O=C(O)COc1ccc(OCC(=O)O)cc1`, the growth in the assay with SK-MEL-2 melanoma was 64.9%; in the assay with EKVX NSCLC, 51.8%; in the assay with SN12C renal, 2.58% (active); in the assay with UO-31 renal, 50.5%; in the assay with ACHN renal it was 30.1%; in the assay with CAKI-1 renal, 90.7%. The growth in the assay with A498 renal was -14.2% (active); with CCRF-CEM leukemia, 2.46% (active); in the assay with MOLT-4 leukemia, 9.12% (active); in the assay on SR leukemia it was 10.3%; in the assay on RPMI-8226 leukemia, -15.6% (active); in the assay with OVCAR-8 ovarian, 13%. In addition, the growth with OVCAR-5 ovarian is 11%; in the assay with OVCAR-4 ovarian, 21.4%; in the assay on SK-OV-3 ovarian, 11.4%; with IGROV1 ovarian, 27.4%; with HS 578T breast, 20.9%; in the assay with NCI/ADR-RES ovarian it was 83.3%.
As to `COc1cccc2c1C(=O)c1c(O)c3c(c(O)c1C2=O)C[C@@](O)(C(C)=O)C[C@@H]3OC1CC(N)C(O)C(C)O1` (stereo partly drawn), the growth in the assay on SK-MEL-2 melanoma was -38.6% (active); in the assay on EKVX NSCLC, -3.48% (active); with SN12C renal it was 8.87% (active); with UO-31 renal, 11.3%; in the assay with TK-10 renal (10 µM) it was 18.5%; in the assay with TK-10 renal (50 µM), -97.7% (active) and -90.9% (active). Further, the growth is 0.546% (active) with ACHN renal; -31.1% (active) with CAKI-1 renal; -71.7% (active) with A498 renal; -24.1% (active) in the assay on CCRF-CEM leukemia; -26.1% (active) in the assay with MOLT-4 leukemia; -25.4% (active) in the assay on SR leukemia. Also, the growth is -23.9% (active) in the assay with RPMI-8226 leukemia; -12.3% (active) with OVCAR-5 ovarian; -3.17% (active) in the assay with OVCAR-4 ovarian; 5.5% (active) in the assay with SK-OV-3 ovarian; -29% (active) in the assay on IGROV1 ovarian; -1.56% (active) in the assay on OVCAR-3 ovarian. In addition, the growth in the assay with HS 578T breast is -69% (active); in the assay with NCI/ADR-RES ovarian, 23.9%.
Take `OC(CN1CCCC2CCCCC21)c1cc2ccccc2c2ccccc12` (stereo not drawn): the growth with SK-MEL-2 melanoma is 42.8%; with EKVX NSCLC, 42.3%; with SN12C renal, 49.7%; in the assay on UO-31 renal it was 35.6%; in the assay with TK-10 renal (10 µM), 52.6%; with ACHN renal, 29.1%. Besides, the growth with CAKI-1 renal is 41.2%; in the assay on A498 renal, 58.8%; with CCRF-CEM leukemia, 68.2%; in the assay on MOLT-4 leukemia, -1.89% (active); in the assay with SR leukemia, -36.1% (active); in the assay with RPMI-8226 leukemia, 15.8%. The growth is 51.6% with OVCAR-8 ovarian; 34.2% with OVCAR-5 ovarian; 29.1% with OVCAR-4 ovarian; 37.7% with SK-OV-3 ovarian; 58.1% in the assay with IGROV1 ovarian; 26.1% in the assay on HS 578T breast. Moreover, the growth in the assay with NCI/ADR-RES ovarian was 17.4%.
In the case of `CCCCCCCCCCSC(=N)N`, the growth in the assay with SK-MEL-2 melanoma is 61.9%; with EKVX NSCLC, 92.1%; with SN12C renal it was 60.9%; in the assay with UO-31 renal it was 53.4%; with ACHN renal, 50.1%; with CAKI-1 renal, 46.4%. In addition, the growth with A498 renal is 95.1%; with CCRF-CEM leukemia, 51.3%; with MOLT-4 leukemia it was 15.2%; in the assay with SR leukemia it was -25% (active); in the assay on RPMI-8226 leukemia, -11% (active); in the assay with OVCAR-8 ovarian, 61.5%. The growth in the assay on OVCAR-5 ovarian is 77.4%; with OVCAR-4 ovarian, 76.7%; with SK-OV-3 ovarian, 77.5%; in the assay on IGROV1 ovarian it was 46.1%; in the assay on HS 578T breast it was 81.1%; in the assay on NCI/ADR-RES ovarian, 69.3%.

These data come from PubChem BioAssay (NCI).
